# JMJD2A Tudor inh – qHTS Assay for Inhibitors of JMJD2A-Tudor Domain; Potency, µM (titrated, usually from 114 µM), inactives show at the top dose activity change, negative = inhibition, most hits filed as inhibitors; 4.4% of 390,000 active; Lysine-specific demethylase 4A (Homo sapiens), O75164; AlphaScreen JMJD2A-Tudor / H3K4me3 peptide binding; AID 504339, 2011; further: on the % scale 0 is the no-effect control and ±100 the full control effect; nearly all actives have a fitted effect of over 50% in size
# PLK1 PBD inh – qHTS for Inhibitors of PLK1-PDB (polo-like kinase 1 - polo-box domain): Primary Screen; Plk1 PBD binding of FITC phosphopeptide, fluorescence polarization; Potency, µM, for the others: max response, negative = inhibition, most hits filed as inhibitors; 2.8% of 360,000 active; AID 720504, 2013; further: series mostly up to about 57 µM; on the % scale 0 is the no-effect control and ±100 the full control effect; nearly all actives have a fitted effect of over 65% in size
# G9a inh – qHTS Assay for Inhibitors of Histone Lysine Methyltransferase G9a; 8.8% of 350,000 active; Potency, µM (highest dose often 102 µM), without a hit: at the highest dose activity, negative = inhibition, usual class: inhibitors; G9a H3K9 monomethylation, AlphaScreen, 2 h; further: on the % scale 0 is the no-effect control and ±100 the full control effect; nearly all actives have a fitted effect of over 75% in size
# Target sequence (Q96KQ7 913-1193 limits assumed): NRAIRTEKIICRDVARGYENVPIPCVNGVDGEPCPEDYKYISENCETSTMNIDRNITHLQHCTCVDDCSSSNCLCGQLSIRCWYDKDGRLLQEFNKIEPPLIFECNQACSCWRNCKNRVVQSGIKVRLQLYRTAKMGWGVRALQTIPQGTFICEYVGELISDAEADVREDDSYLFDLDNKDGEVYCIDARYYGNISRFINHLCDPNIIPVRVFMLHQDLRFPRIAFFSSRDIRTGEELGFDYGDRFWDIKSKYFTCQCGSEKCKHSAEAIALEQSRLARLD
#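 Readings reflect AlphaScreen signal from monomethyl-H3K9 antibody detection. HMT at 20 nM; substrate b-H3K9 500 nM; cofactor SAM 20 uM; 2 h RT reaction; compounds tested as titrations in qHTS with 15 min preincubation.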
# Sfp inh – qHTS Assay for Inhibitors of Bacillus subtilis Sfp phosphopantetheinyl transferase (PPTase) | 4'-phosphopantetheinyl transferase ffp (Bacillus subtilis), Q9F4F7 | Biochemical Sfp PPTase activity, qHTS | Potency, µM, without a hit: largest response in the series, negative = inhibition, hits mostly inhibitors | 3.5% of 310,000 active | AID 1490, 2009;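 further: the enzyme is Sfp with the accession as filed and its product quenches rhodamine fluorescence; 0% = enzyme reaction without inhibitor and -100% = no enzyme wells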
#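 Fluorescence-quenching assay: 15 nM Sfp-PPTase preincubated 15 min at room temperature with compound, then 5 uM rhodamine-CoA and 12.5 uM BHQ-2-labelled YbbR peptide added. Fluorescence (ex 525/em 598 nm) read at start and after 30 min; difference gives rate.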
# BAZ2B inh – qHTS Assay for Inhibitors of BAZ2B; Bromodomain adjacent to zinc finger domain protein 2B (Homo sapiens), Q9UIF8; AlphaScreen BAZ2B-H3K14Ac peptide displacement; Potency, µM (highest dose often 114 µM), for the others: at the highest dose activity change, negative = inhibition, usual class: inhibitors; 4.4% of 360,000 active; AID 504333, 2011; further: on the % scale 0 is the no-effect control and ±100 the full control effect; nearly all actives have a fitted effect of over 60% in size
#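 BAZ2B 50 nM plus b-H3(5-23)K14Ac 50 nM, PBS pH 7.4/0.01% Tween-20, 30 min RT; compound added (max 110 uM), 30 min RT; streptavidin donor/Ni-chelate acceptor beads 10 ug/mL final, 20 min dark; AlphaScreen read.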
# HP1b chromo inh – HTS for Inhibitors of HP1-beta Chromodomain Interactions with Methylated Histone Tails; 0.56% of 390,000 active; AlphaScreen HP1-beta / biotin-H3K9me3 peptide binding; Potency, µM (doses to about 114 µM), for the others: at the highest dose activity change, negative = inhibition, usual class: inhibitors; AID 540317, 2011; further: nearly all actives have a fitted effect of over 70% in size
# Target sequence (P83916 whole entry, looked up): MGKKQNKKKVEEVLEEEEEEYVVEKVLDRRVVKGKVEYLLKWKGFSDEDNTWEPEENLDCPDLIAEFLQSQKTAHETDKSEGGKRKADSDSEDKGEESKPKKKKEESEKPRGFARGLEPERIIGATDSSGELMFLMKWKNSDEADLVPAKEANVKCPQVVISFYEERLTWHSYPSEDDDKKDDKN
#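 HP1-beta protein (50 nM final) preincubated 30 min at room temperature with biotinylated H3(1-18)K9me3 peptide (50 nM) in PBS pH 7.4, 0.01% Tween-20, then compound added for 30 min. AlphaScreen streptavidin donor/nickel chelate acceptor beads (10 ug/mL final), 30 min dark, luminescence read.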
# * = called active by the depositor; u = inconclusive; x = not tested or not shown; [ ] = dose if it differs, or a comment. Hits are enriched below; roughly 12% of the tested compounds scored in any of these assays. The call rests on the fitted dose curve; in most records, active means well fitted curve in the direction sought with a large enough effect; inconclusive means small, poorly fitted or top-dose-only effect, or another doubt; inactive means no such curve, though single readings can be large; an effect the other way counts as inactive or inconclusive. Potency means the concentration at half of the fitted maximal effect.
SMILES,JMJD2A Tudor inh,PLK1 PBD inh,G9a inh,Sfp inh,BAZ2B inh,HP1b chromo inh
Cc1nc(NS(=O)(=O)c2ccccc2)sc1NC(=O)OCCN(C)C,-8%[11.4 µM],21µM*,u,20µM*,-5%,26%
CCn1c(C)c(C(C)=O)c(N2CCCCC2)nc1=S,-16%,-18%,45µM*,8%,14%,30%
CCN1C(C)=C(C(=O)OC)C(c2ccccc2)N2C(=O)[C@](O)(C(=O)OC)CC(C#N)=C12 (stereo partly specified),x,x,x,26%,x,x
O=C(NNS(=O)(=O)c1ccccc1F)c1cc(-c2ccccc2)n[nH]1,-13%,-15%,7%,11%,-38%,11%
CC1(C)C(/C=C/C=C/C=C/C=C2\N(CCCCS(=O)(=O)O)c3ccc4ccccc4c3C2(C)C)=[N+](CCCCS(=O)(=O)[O-])c2ccc3ccccc3c21,6.3µM*,u,u,50µM*,x,u
N#Cc1c(/N=C/c2cccs2)sc2c1CCCCC2,40µM*,-12%,14µM*,-14%,8.9µM*,u
Cc1onc(-c2ccccc2)c1C(=O)Nc1sccc1C#N,-14%,12%,u,4%,-20%,13%
O=c1[nH]c(CN2CCN(CCO)CC2)nc2ccccc12,-8%,-2%,20%[59 µM],0%,-2%,40%
Cc1cccc(C)c1OCC(N)C(C)C (stereo unspecified),0%,-3%,3.8µM*,x,71µM*,33%
CC(C)(C)c1ccc(CN2N=Nc3ccccc3S2(=O)=O)cc1,-12%,13µM*,-24%[0.0925 µM],2.8µM*,-11%,-11%
O=C(COc1ccc(Cl)cc1)Nc1ccc(C(=O)O)cc1NC(=O)COc1ccc(Cl)cc1,-21%,-15%,1%,17%,50µM*,21%
COc1cc(CN2CCN(C(=O)CC(C)C)CC2)cc(OC)c1OC,6.3µM*,-3%,u,u,28µM*,u
Cc1csc(Nc2ccccc2C(F)(F)F)n1,1%,0%,24%[0.0925 µM],-1%,u,6%
Cc1cccc2cc(C(c3nnnn3CC3CCCO3)N3CCc4ccccc4C3)c(=O)[nH]c12 (stereo unspecified),-36%,-20%,3.2µM*,20µM*,-3%,18%
CCCn1c(-c2ccc(F)cc2)nc2c(N3CCN(CCn4ccnc4)CC3)nc(C)nc21,x,x,x,5%,x,x
Cc1cccc2c(Cl)cc(=O)[nH]c12,x,x,18%[59 µM],18%,8%,x
Cc1cccc(C(=O)Nc2cccc(C(=O)N/N=C/c3cccc(C)n3)c2)c1,-22%,-11%,7%,9%,9%,4%
Clc1ccc(CNCCC2=CCCCC2)cc1,1%,-9%,-2%[59 µM],6%,10%,3%
Cc1ccc(NC(=O)CSc2nnc(-c3ccc(Br)cc3)o2)c(C)c1,-7%,x,-1%[59 µM],x,4%,71%
COc1cc(C=NNC(=O)c2ccc(NS(=O)(=O)c3cccs3)cc2)cc(Br)c1O,-8%,-3%,x,x,x,7%[57 µM]
COc1ccccc1NC(=O)c1ccc(N)cc1,-17%,-2%,u,12%,-30%,31%
COc1cccc(Cn2c(=O)c(C)nc3cnc(OCc4ccccc4)nc32)c1,x,x,15%[12.7 µM],-16%,x,x
OCCNCCCCOc1ccc(OCc2ccccc2)cc1,-34%,7%,18%[59 µM],7%,-9%,-1%
CC(=O)Oc1ccc2c(=O)c(/C=N/c3cc(=O)[nH]c(=S)[nH]3)coc2c1,-20%,-17%,35µM*,-23%,-24%,20%
CCOc1cc(N2CCOCC2)c(OCC)cc1NC(=O)Cc1ccccc1OC,u,1%,u,-13%,45µM*,u
SMILES,JMJD2A Tudor inh,PLK1 PBD inh,G9a inh,Sfp inh,BAZ2B inh,HP1b chromo inh
COc1ccc(NC(=O)CCC(=O)c2ccc(F)cc2)cc1,-8%,-17%,x,x,x,71%
Cc1ccccc1N1CC(C(=O)Nc2nnc(SCCN3CCOCC3)s2)CC1=O (stereo unspecified),-28%,-22%,16µM*,-13%,-29%,36%
COc1ccc(Cl)cc1-c1n[nH]c(=S)n1C,6.3µM*,-12%,7.9µM*,-2%,24%,22%
COc1ccc2[nH]c3c(c2c1)CCN1C(=O)C(CC(=O)NCC24CC5CC(CC(C5)C2)C4)C[C@H](C(=O)N2CCOCC2)[C@@]31CCC1CCCC1 (stereo partly specified),40µM*,u,x,x,x,-6%
CN(C)CCCNC(=O)C[C@H]1C[C@H](C(=O)N2CCCCC2)[C@@]2(CCc3ccccc3)c3[nH]c4cc(-c5ccco5)ccc4c3CCN2C1=O,50µM*,-10%,x,x,x,u
Cc1ccc(S(=O)(=O)N2CCc3ccccc3C2CC(=O)O)cc1 (stereo unspecified),1%,-2%,79µM*,1%,-16%,40%
CCOC(=O)N1CCC(N2CCN(c3ccccc3)CC2)CC1,-21%,-6%,-86%,11%,-36%,19%
Cc1cccc2c3c([nH]c12)CCNC3,u,24µM*,-4%[0.501 µM],1%,-36%,-10%
CCOC(=O)C1(CCc2ccccc2)CCN(C(=O)[C@@H]2C[C@@H](C)NC(=S)N2)CC1,-21%,-11%,45µM*,-27%,-4%,11%
COc1cccc(CN2CCN(c3ncccn3)CC2)c1OC,28µM*,5%,u,-20%,50µM*,u
S=c1nc(C23CC4CC(CC(C4)C2)C3)[nH][nH]1,3.5µM*,u,-127%[59 µM],56µM*,-6%,-31%
CN(C(=O)COC(=O)CSCc1cccc(Cl)c1)c1c(N)n(Cc2ccccc2)c(=O)[nH]c1=O,-11%,-8%,-33%[12.7 µM],x,2%,36%
CSc1nnc(SCC2=NNC(=O)SC2)s1,3%,0%,-6%[59 µM],5%,5%,31%
CCOC(=O)c1c(-c2ccc(OC)cc2)csc1NC(=O)CSc1nnc(C)c(=O)[nH]1,-21%,-22%,2%,16%,x,14%
COc1ccc(C(=O)N/C(=C/c2ccccc2F)C(=O)NCCN2CCOCC2)cc1OC,-10%,21µM*,53%,14%,-31%,7%
